Screens from PubChem.
Env fusion inh: blocks HIV Env-driven cell-cell fusion; inhibition, % at 12.3 µM; HeLa-JRFL Env/CEM21 cell fusion, luciferase; actives 1.1% (n = 360,000);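 active means mean replicate inhibition score of at least 50 and every replicate individually at or above 50; inconclusive means only one of the two criteria met; inactive means mean below 50 and not all replicates reaching 50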;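 further: 0% = plate neutral controls and 100% = maraviroc near 300 nM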
FXN GAA850 act: increases GAA850 frataxin promoter reporter activity. HEK293 lucGAA850 FXN promoter luciferase reporter, 24 h; percent of 10 µM SAHA response. activation, % at 6 µM. actives 0.56% (n = 360,000). AID 540364;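 active means activation above the average of all compounds screened plus 3 SD, cutoff fixed separately per campaign, cut at about 7.5% in these data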;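 further: 0% = DMSO wells and 100% = 10 µM SAHA wells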
F508del corr: CFTR F508del correction in bronchial cells. CFBE cells, YFP halide quenching; stimulated with forskolin plus potentiator P3; % fluorescence drop versus neutral controls. activity (quench increase), % at 7.58 µM. actives 0.36% (n = 350,000). AID 720511;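 active means mean added fluorescence quench of at least 8% versus neutral control, with both replicates also reaching 8%; inconclusive means only one of the mean or replicate conditions met; inactive means mean below 8% and not both replicates reaching 8%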;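 further: cells transiently co-express mutant CFTR-F508del with the halide-sensitive YFP; corrector assay measuring rescue of mutant channel to the surface after 24 h compound exposure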
EWS-Fli block: EWS/Fli transcriptional activity inhibition; A673 NR0B1-luciferase reporter, viability-normalised; inhibition, % at 12.6 µM; actives 0.67% (n = 350,000); AID 651661;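 active means mean inhibition of at least 50% after viability correction, with every replicate also passing that limit; inconclusive means mean reaches 50% but only one of two replicates passes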;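 further: firefly luciferase signal divided by Alamar Blue viability fluorescence both relative to DMSO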
PAX8 inh HTS: lowers PAX8-driven luciferase in RMG-I cells; actives 1.2% (n = 360,000); AID 652154; RMG-I TPO-luciferase reporter, SteadyGlo, 24 h; inhibition, % at 12.6 µM;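 active means mean replicate inhibition at least 60% with every replicate also reaching 60%; inconclusive means only one of the two criteria is met; inactive means mean below 60% and not all replicates reaching 60%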;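 further: luciferase light reporting Pax8 driven TPO promoter activity; plate controls were median of neutral control wells for no effect and mitoxantrone controls for full effect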
Numbers without * were called inactive; ? = inconclusive; / = no result shown; [ ] = remark or other dose. Sampled rows, rich in hits. Any-hit rate of the full collection: about 2.5%.

SMILES	Env fusion inh	FXN GAA850 act	F508del corr	EWS-Fli block	PAX8 inh HTS
CCOC(=O)c1ccc(N=Nc2c(C)[nH]n(-c3ccccc3)c2=O)cc1	-7.4	0.9	-1.5	21.3	12.1
COc1ccc([Si](C)(C)[C@@H]2[C@@H](CCO)O[C@]3(C(=O)N(Cc4cccc(NC(C)=O)c4)c4ccccc43)[C@H]2C)cc1	14.2[16.7 µM]	/	0.5	20.9	103.5*
CCN1CCN(Cc2ccc(NC(=O)c3cc(NC(=O)c4cncc(-c5ccc(C#N)cc5)c4)cc(OC)c3)cc2C(F)(F)F)CC1	4.4	0.6	-4.5	48.1	108.0*
C/C=C/c1ccc([C@@H]2[C@H](CO)N(C(=O)CC)C23CN(S(=O)(=O)CC)C3)cc1	/	/	-0.5	-3.4	2.3
Cc1ccc(S(=O)(=O)N(Cc2ccc(Cl)cc2)c2ccccc2C(=O)NCc2ccco2)cc1	68.8*	-3.1	/	/	/
Cc1ccc(C(=O)Nc2cnc3ccccc3c2)cc1	93.8*	-9.4	/	/	90.3*
O=C(c1ccc(Cl)cc1)C1C2C(=O)N(c3ccccc3)C(=O)C2C2CCCN21 (stereo not drawn)	/	-1.5	/	/	/
CNC(=O)C[C@H]1CC[C@H]2[C@@H](COC[C@@H](O)CN2Cc2ccccc2F)O1	/	/	1.7	/	/
COc1cccc(S(=O)(=O)N2C[C@@H]3N[C@H](C2)C3c2ccc(-c3ccccc3OC)cc2)c1 (stereo partly drawn)	/	/	-5.0	-2.2	-9.2
COc1ccc2c3c(n(C)c2c1)[C@@H](CO)N(CC1CC1)CC31CCN(S(=O)(=O)c2cn(C)cn2)CC1	/	/	0.4	6.0	-14.6
COCC#Cc1cnc2c(c1)C(=O)N([C@@H](C)CO)C[C@H](C)[C@H](CN(C)Cc1ccc(-c3ccccc3)cc1)O2	5.8[16.7 µM]	/	-0.2	11.9	/
COc1ccc(C#Cc2cccc(-c3nc(C(=O)N4CCN(C)CC4)cc4c3[C@@H](CCO)N(S(=O)C(C)(C)C)C4)c2)cc1OC (stereo partly drawn)	/	/	-3.1	-7.4	-25.4
Cc1noc(C)c1S(=O)(=O)Nc1ccc2c(c1)C(=O)N([C@@H](C)CO)C[C@H](C)[C@H](CN(C)Cc1ccc(C(F)(F)F)cc1)OCCCC[C@H](C)O2	18.1[16.7 µM]	/	2.2	/	57.6
CCCNC(=O)N[C@H]1CC[C@H](CC(=O)NC2CCCCC2)O[C@@H]1CO	2.5[16.7 µM]	/	-1.1	2.3	-18.4
COc1ccc(C(C)(O)c2nc(-c3ccc(F)cc3OC)cs2)cc1 (stereo not drawn)	20.0	-1.6	-1.1	57.7*	18.5
CCC(=O)Nc1cccc(-c2ccc(N3CCC(C)CC3)nn2)c1	16.4	-1.3	-2.7	/	18.2
NC(CCc1ccccc1)c1csc(NC(=O)NCCc2ccccc2)n1 (stereo not drawn)	20.9	2.2	1.2	11.1	2.1
CCC(=O)N1[C@H](CO)[C@H](c2ccc(-c3ccccc3)cc2)[C@H]1CN(CC)C(C)=O	/	/	1.2	-6.8	-1.9
Cc1ccc(N(C(=O)Cc2c[nH]c3ccccc23)C(C(=O)NC2CCCCC2)c2ccco2)cc1 (stereo not drawn)	84.2*	1.6	/	/	/
CC1CCN(C(c2ccc(N(C)C)cc2)c2nnnn2Cc2ccc(F)cc2)CC1 (stereo not drawn)	/	1.7	/	/	/
COc1ccc(CN(C)C[C@@H]2OCCCC[C@H](C)Oc3ccc(NS(=O)(=O)c4ccc(OC)cc4)cc3C(=O)N([C@@H](C)CO)C[C@@H]2C)cc1	-2.3[16.7 µM]	/	3.3	69.5*	-8.6
CC(=O)c1ccc(Nc2nc(-c3sc(C)nc3C)cs2)cc1	-4.3	-4.0	4.3	65.7*	22.2
CCNc1cc2c(cc1O)CCC1C2CCC2(C)C(O)CCC12 (stereo not drawn)	-28.7	-0.6	0.3	19.0	-6.8
COc1ccc(S(=O)(=O)Nc2cccc3ccc(O)cc23)cc1	19.9	-0.4	14.3*	26.6	-2.4
CC=Cc1ccc2n(c1=O)C[C@@H]1[C@@H](CO)[C@H](C(=O)NCC3CC3)N(CC3CCOCC3)[C@H]21 (mixture of isomers)	/	/	0.3	-17.8	-8.0
SMILES	Env fusion inh	FXN GAA850 act	F508del corr	EWS-Fli block	PAX8 inh HTS
O=S(=O)(c1ccc(Cl)cc1)N(Cc1ccccn1)Cc1ccccn1	11.6	2.0	-1.2	-8.8	-9.4
N#Cc1ccc(-c2ccc([C@H]3[C@@H](CO)N4C(=O)CN(C(=O)C5CCCCC5)C[C@@H]34)cc2)cc1	/	/	-0.2	1.9	-1.8
COc1cccc(-c2nc(CS(=O)(=O)CC(=O)NCCCN3CCN(C)CC3)c(C)o2)c1	7.6	2.1	2.5	8.4	-5.0
Cc1noc(C)c1S(=O)(=O)Nc1ccc2c(c1)C(=O)N([C@H](C)CO)C[C@@H](C)[C@H](CN(C)Cc1ccc(C(F)(F)F)cc1)OCCCC[C@@H](C)O2	44.3[16.7 µM]	/	2.5	/	?
COc1ccc(CCNC(=O)C2CCN(Cc3nc(-c4ccccc4F)oc3C)CC2)cc1OC	-47.9	1.2	/	/	/
O=C(Nc1cccc(Cl)c1)Nc1nnc(-c2ccncc2)s1	56.6*	-5.7	0.5	2.0	103.5*
Cc1ccc(Nc2nc(-c3sc(N)nc3C)cs2)cc1	-35.2	4.0	0.9	-95.5	-61.0
O=C(c1cccnc1)N1CC2(C1)[C@@H](c1ccccc1)[C@@H](CO)N2C(=O)c1cccnc1	/	/	0.0	/	/
O=C(C[C@@H]1C=C[C@@H](NC(=O)CN2CCOCC2)[C@H](CO)O1)NCc1cccc(F)c1	8.7[16.7 µM]	/	1.0	1.2	8.6
CCOC(=O)c1sc(/N=C/N(C)C)nc1C	/	1.6	1.0	3.1	117.0*
C=C(C(=O)c1ccccc1)C(NC(C)(C)C)c1ccccc1 (stereo not drawn)	-6.9	-13.9	3.4	42.9	81.0*
Cc1cccc(C(=O)N[C@H](C(=O)Nc2nc3ccccc3[nH]2)C(C)C)c1	-221.8	-3.7	2.8	56.0*	58.5
O=C(NC(=S)Nc1ccc(N2CCCCC2)c(Cl)c1)c1ccc2c(c1)OCCO2	70.4*	1.0	/	/	14.4
Cc1ccc(S(=O)(=O)Nc2ccc3c(c2)C(=O)N([C@@H](C)CO)C[C@H](C)[C@H](CN(C)S(=O)(=O)c2ccccc2)OCCCC[C@H](C)O3)cc1	?	/	-1.3	11.6	67.1*
CC(C)(C)c1ccc(-c2noc(CCC(=O)NCC3CCCO3)n2)cc1 (stereo not drawn)	75.0*	-11.6	/	/	/
C[C@@H]1CN([C@H](C)CO)C(=O)c2cc(NS(=O)(=O)c3cccs3)ccc2O[C@@H](C)CCCCO[C@H]1CN(C)Cc1ccc(C(=O)O)cc1	/	/	3.0	21.9	-36.4
Cc1ccc(S(=O)(=O)N(C)C[C@H]2Oc3ccc(NC(=O)C4CCCCC4)cc3CC(=O)N([C@H](C)CO)C[C@H]2C)cc1	14.7[16.7 µM]	/	-1.8	-0.9	/
O=[N+]([O-])c1ccc(Oc2cccnc2)c([N+](=O)[O-])c1	-82.3	-1.6	-3.0	1.5	64.1*
CCCC#Cc1ccc([C@H]2[C@H](CO)N3C(=O)CN(C(=O)Nc4cc(F)ccc4F)C[C@@H]23)cc1	/	/	10.3*	2.4	14.4
